What all share (test): DAPPL (digital affinity profiling via proximity ligation, sequencing); 10 mM Tris-HCl pH 7.5, 50 mM NaCl, 1 mM DTT, 4% glycerol, room temperature, 30 min; GST-TFs on glutathione beads, 16-mer random dsDNA library, 0.1% formaldehyde crosslink after washing; high values mean tight binding
In one assay the target is T1, FEV (Homo sapiens, UniProt Q99581 1-238).
T1 sequence: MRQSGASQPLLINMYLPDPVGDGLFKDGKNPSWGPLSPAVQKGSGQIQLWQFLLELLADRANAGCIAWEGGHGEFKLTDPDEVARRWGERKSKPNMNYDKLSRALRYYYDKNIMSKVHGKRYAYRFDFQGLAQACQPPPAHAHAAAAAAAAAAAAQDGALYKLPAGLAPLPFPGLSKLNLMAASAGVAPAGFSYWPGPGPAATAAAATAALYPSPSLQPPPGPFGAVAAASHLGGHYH
Particulars: protein: recombinant; tags: N-terminal GST; dsDNA, one strand shown. The procedure, abridged:
(§1)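 Pools were built from human transcription factors expressed in yeast as GST fusions, captured on glutathione beads and DNA-barcoded, along with a tag-only sample. Incubation with 200 nmole of a 16-mer random double-stranded DNA library lasted 30 min at room temperature in Tris/NaCl/DTT/glycerol buffer, and was followed by washing, 0.1% formaldehyde crosslinking, proximity ligation, PCR amplification and Illumina NextSeq500 sequencing. Binding signal is the quotient of each hexamer's read frequency for a factor and its frequency for the tag-only sample.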

In a further assay the target is ETV5 (Homo sapiens, UniProt P41161 1-510). Conditions: protein: recombinant; tags: N-terminal GST; dsDNA, one strand shown. The procedure, abridged:
as §1

Another assay has as its target HSF1 (Homo sapiens, UniProt Q00613 1-529). Conditions: protein: recombinant; tags: N-terminal GST; chain copies: 3; dsDNA, one strand shown. The procedure, abridged: as §1
For another assay, the target named is T2, SPIC (Homo sapiens, UniProt Q8N5J4 1-248).
T2 sequence: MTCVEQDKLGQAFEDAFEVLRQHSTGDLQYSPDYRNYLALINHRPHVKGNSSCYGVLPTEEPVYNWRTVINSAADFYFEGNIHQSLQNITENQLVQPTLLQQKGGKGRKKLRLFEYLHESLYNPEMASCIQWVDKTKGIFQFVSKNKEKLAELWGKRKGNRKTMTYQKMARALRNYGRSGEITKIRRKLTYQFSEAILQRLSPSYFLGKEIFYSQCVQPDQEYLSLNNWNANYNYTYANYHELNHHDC
Conditions: protein: recombinant; tags: N-terminal GST; dsDNA, one strand shown. The procedure, abridged: as §1

The next assay concerns the target ELF4 (Homo sapiens, UniProt Q99607 1-663). Conditions: protein: recombinant; tags: N-terminal GST; dsDNA, one strand shown. The procedure, abridged:
as §1

In the next assay the target is T3, ELK4 (Homo sapiens, UniProt P28324-2 1-405).
T3 sequence: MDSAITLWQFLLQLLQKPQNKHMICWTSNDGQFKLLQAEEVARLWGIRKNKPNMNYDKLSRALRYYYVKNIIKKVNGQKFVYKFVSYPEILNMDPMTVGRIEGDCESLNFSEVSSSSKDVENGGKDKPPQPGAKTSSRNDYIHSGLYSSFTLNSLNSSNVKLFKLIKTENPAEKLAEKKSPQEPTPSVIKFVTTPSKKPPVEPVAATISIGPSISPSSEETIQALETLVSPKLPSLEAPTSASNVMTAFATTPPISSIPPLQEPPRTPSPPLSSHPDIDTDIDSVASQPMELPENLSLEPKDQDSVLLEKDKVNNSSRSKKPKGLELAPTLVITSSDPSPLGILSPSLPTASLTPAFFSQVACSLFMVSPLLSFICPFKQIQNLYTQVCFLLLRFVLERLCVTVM
Particulars: protein: recombinant; tags: N-terminal GST; dsDNA, one strand shown. The procedure, abridged:
as §1

The next assay deals with T4, ETV2 (Homo sapiens, UniProt O00321 1-342).
T4 sequence: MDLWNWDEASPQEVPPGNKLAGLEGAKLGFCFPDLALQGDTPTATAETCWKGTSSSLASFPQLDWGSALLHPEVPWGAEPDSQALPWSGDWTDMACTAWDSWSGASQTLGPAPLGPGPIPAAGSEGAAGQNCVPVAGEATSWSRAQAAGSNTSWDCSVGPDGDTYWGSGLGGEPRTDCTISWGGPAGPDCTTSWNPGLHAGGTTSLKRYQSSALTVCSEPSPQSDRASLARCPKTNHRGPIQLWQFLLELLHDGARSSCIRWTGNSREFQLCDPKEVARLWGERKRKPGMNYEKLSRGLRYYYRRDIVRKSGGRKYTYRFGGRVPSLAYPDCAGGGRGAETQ
Conditions: protein: recombinant; tags: N-terminal GST; dsDNA, one strand shown. The procedure, abridged: as §1

The target of a further assay is T5, ELF3 (Homo sapiens, UniProt P78545 1-371).
T5 sequence: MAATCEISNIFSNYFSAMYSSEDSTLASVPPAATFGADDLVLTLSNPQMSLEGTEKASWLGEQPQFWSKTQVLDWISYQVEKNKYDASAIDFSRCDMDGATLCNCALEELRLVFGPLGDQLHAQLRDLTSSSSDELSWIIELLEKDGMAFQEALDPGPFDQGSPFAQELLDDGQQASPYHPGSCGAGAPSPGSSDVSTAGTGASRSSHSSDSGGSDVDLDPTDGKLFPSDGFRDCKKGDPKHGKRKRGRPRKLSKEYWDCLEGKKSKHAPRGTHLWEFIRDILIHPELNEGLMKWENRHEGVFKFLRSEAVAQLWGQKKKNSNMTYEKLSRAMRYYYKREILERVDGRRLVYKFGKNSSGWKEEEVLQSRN
Particulars: protein: recombinant; tags: N-terminal GST; dsDNA, one strand shown. The procedure, abridged:
as §1

The target of the next assay is CRX (Homo sapiens, UniProt O43186 1-299). Conditions: protein: recombinant; tags: N-terminal GST; dsDNA, one strand shown. The procedure, abridged: as §1
Sequence of CRX (O43186 whole entry): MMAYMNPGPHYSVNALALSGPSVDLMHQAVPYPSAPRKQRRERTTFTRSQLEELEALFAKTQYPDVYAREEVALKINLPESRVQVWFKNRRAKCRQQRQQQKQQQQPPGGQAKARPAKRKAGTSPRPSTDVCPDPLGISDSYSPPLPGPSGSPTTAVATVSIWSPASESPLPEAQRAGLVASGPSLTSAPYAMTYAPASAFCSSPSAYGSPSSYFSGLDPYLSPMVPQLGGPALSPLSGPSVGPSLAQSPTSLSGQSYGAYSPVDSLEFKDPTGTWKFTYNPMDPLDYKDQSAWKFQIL
For another assay, the target named is ETV1 (Homo sapiens, UniProt P50549 1-477). Particulars: protein: recombinant; tags: N-terminal GST; dsDNA, one strand shown. The procedure, abridged: as §1
Sequence of ETV1 (P50549 whole entry): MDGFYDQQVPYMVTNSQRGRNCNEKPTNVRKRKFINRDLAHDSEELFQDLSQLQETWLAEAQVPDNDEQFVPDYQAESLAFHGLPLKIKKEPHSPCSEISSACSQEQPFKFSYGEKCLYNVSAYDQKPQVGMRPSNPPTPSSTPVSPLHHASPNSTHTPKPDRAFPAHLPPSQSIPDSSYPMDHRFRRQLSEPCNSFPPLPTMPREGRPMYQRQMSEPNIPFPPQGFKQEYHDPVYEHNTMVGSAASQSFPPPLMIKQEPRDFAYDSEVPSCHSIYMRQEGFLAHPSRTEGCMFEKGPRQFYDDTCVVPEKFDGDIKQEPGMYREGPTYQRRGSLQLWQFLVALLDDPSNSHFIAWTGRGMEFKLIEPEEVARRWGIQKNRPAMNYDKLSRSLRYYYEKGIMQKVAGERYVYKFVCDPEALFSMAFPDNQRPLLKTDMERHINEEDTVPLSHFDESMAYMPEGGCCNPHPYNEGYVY

Sequence of HSF1 (Q00613 whole entry): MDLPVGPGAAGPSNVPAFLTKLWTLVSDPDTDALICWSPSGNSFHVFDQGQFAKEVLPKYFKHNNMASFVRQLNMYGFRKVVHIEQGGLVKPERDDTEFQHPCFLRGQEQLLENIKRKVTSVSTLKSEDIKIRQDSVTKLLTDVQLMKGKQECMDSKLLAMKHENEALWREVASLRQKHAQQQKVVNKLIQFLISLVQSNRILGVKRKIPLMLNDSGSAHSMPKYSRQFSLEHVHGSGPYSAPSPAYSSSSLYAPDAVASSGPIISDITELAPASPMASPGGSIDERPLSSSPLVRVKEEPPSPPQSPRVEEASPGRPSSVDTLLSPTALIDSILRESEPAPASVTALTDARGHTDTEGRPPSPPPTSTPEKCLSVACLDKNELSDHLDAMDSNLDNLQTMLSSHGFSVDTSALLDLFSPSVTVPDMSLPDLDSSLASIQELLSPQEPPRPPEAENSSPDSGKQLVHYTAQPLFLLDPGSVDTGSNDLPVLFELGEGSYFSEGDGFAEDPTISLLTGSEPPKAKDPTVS
Sequence of ETV5 (P41161 whole entry): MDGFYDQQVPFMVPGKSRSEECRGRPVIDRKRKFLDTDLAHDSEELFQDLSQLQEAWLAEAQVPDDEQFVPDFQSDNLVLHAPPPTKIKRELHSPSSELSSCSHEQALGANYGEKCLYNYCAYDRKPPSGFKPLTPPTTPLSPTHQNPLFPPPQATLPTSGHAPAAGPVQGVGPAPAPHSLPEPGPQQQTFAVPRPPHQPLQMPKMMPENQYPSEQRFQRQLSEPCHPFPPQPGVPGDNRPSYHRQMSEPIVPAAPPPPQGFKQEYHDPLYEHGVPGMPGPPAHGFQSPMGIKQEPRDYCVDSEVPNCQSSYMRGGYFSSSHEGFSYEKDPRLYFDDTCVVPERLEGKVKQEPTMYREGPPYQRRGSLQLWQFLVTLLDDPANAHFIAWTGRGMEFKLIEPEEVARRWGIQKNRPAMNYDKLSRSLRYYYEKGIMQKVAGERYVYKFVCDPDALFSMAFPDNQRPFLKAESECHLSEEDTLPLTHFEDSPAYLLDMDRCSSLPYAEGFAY
Sequence of ELF4 (Q99607 whole entry): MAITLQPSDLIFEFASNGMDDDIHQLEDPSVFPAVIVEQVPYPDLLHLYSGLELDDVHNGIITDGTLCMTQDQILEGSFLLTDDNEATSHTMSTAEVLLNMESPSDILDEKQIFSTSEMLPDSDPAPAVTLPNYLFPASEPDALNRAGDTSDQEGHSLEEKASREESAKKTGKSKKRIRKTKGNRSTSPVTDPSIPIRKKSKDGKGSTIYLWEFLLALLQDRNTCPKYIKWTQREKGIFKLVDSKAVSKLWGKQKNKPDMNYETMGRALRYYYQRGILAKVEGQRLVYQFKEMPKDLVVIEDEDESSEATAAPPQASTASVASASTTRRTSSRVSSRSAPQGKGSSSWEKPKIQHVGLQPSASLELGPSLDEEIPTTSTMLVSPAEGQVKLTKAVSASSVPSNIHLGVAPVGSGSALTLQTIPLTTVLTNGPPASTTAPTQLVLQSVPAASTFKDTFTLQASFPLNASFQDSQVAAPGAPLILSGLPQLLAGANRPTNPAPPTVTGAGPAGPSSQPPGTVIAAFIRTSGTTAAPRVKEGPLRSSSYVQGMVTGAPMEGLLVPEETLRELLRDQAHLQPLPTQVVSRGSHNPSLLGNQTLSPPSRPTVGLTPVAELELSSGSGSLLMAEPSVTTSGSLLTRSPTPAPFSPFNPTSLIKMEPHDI

With CCTTAG, the binding signal is 1.28 fold enrichment (6-mer frequency, TF over GST control) in the assay with FEV; 1.18 fold enrichment (6-mer frequency, TF over GST control) in the assay with ETV5; 1.2 fold enrichment (6-mer frequency, TF over GST control) in the assay with HSF1; 1.36 fold enrichment (6-mer frequency, TF over GST control) in the assay with SPIC; 1.34 fold enrichment (6-mer frequency, TF over GST control) in the assay with ELF4; 1.34 fold enrichment (6-mer frequency, TF over GST control) in the assay with ELK4. Besides, the binding signal with ETV2 was 1.32 fold enrichment (6-mer frequency, TF over GST control); with ELF3, 1.05 fold enrichment (6-mer frequency, TF over GST control); in the assay with CRX, 1.28 fold enrichment (6-mer frequency, TF over GST control); in the assay with ETV1 it was 1.22 fold enrichment (6-mer frequency, TF over GST control).

Consider AATCCC, for which the binding signal is 1.41 fold enrichment (6-mer frequency, TF over GST control) with FEV; 1.3 fold enrichment (6-mer frequency, TF over GST control) with ETV5; 2.47 fold enrichment (6-mer frequency, TF over GST control) with HSF1; 1.2 fold enrichment (6-mer frequency, TF over GST control) with SPIC; 1.33 fold enrichment (6-mer frequency, TF over GST control) with ELF4; 1.28 fold enrichment (6-mer frequency, TF over GST control) with ELK4. Also, the binding signal with ETV2 was 1.37 fold enrichment (6-mer frequency, TF over GST control); with ELF3, 1.35 fold enrichment (6-mer frequency, TF over GST control); in the assay with CRX, 3.65 fold enrichment (6-mer frequency, TF over GST control); with ETV1 it was 1.42 fold enrichment (6-mer frequency, TF over GST control).

Turning to CCTTTT, the binding signal was 1.68 fold enrichment (6-mer frequency, TF over GST control) in the assay with FEV; 1.56 fold enrichment (6-mer frequency, TF over GST control) in the assay with ETV5; 1.37 fold enrichment (6-mer frequency, TF over GST control) with HSF1; 1.83 fold enrichment (6-mer frequency, TF over GST control) in the assay with SPIC; 1.64 fold enrichment (6-mer frequency, TF over GST control) with ELF4; 1.58 fold enrichment (6-mer frequency, TF over GST control) in the assay with ELK4. Besides, the binding signal with ETV2 is 1.38 fold enrichment (6-mer frequency, TF over GST control); in the assay with ELF3, 1.68 fold enrichment (6-mer frequency, TF over GST control); with CRX it was 1.36 fold enrichment (6-mer frequency, TF over GST control); with ETV1, 1.6 fold enrichment (6-mer frequency, TF over GST control).

On to TTATCT, for which the binding signal in the assay with FEV was 1.24 fold enrichment (6-mer frequency, TF over GST control); in the assay with ETV5, 1.27 fold enrichment (6-mer frequency, TF over GST control); with HSF1, 2.24 fold enrichment (6-mer frequency, TF over GST control); with SPIC it was 1.25 fold enrichment (6-mer frequency, TF over GST control); with ELF4, 1.25 fold enrichment (6-mer frequency, TF over GST control); with ELK4, 1.45 fold enrichment (6-mer frequency, TF over GST control). For the same sequence, the binding signal was 1.2 fold enrichment (6-mer frequency, TF over GST control) in the assay with ETV2; 1.13 fold enrichment (6-mer frequency, TF over GST control) in the assay with ELF3; 3.25 fold enrichment (6-mer frequency, TF over GST control) with CRX; 1.29 fold enrichment (6-mer frequency, TF over GST control) in the assay with ETV1.

For the sequence AAACGC, the binding signal with FEV is 1.21 fold enrichment (6-mer frequency, TF over GST control); with ETV5, 1.28 fold enrichment (6-mer frequency, TF over GST control); with HSF1 it was 1.05 fold enrichment (6-mer frequency, TF over GST control); with SPIC it was 1.29 fold enrichment (6-mer frequency, TF over GST control); with ELF4 it was 1.2 fold enrichment (6-mer frequency, TF over GST control); with ELK4 it was 1.27 fold enrichment (6-mer frequency, TF over GST control). In addition, the binding signal was 1.38 fold enrichment (6-mer frequency, TF over GST control) with ETV2; 1.21 fold enrichment (6-mer frequency, TF over GST control) with ELF3; 1.04 fold enrichment (6-mer frequency, TF over GST control) with CRX; 1.31 fold enrichment (6-mer frequency, TF over GST control) with ETV1.

For the sequence CTGTTT, the binding signal in the assay with FEV was 1.41 fold enrichment (6-mer frequency, TF over GST control); with ETV5, 1.42 fold enrichment (6-mer frequency, TF over GST control); with HSF1, 1.13 fold enrichment (6-mer frequency, TF over GST control); with SPIC, 1.31 fold enrichment (6-mer frequency, TF over GST control); with ELF4, 1.38 fold enrichment (6-mer frequency, TF over GST control); with ELK4, 1.29 fold enrichment (6-mer frequency, TF over GST control). In addition, the binding signal was 1.4 fold enrichment (6-mer frequency, TF over GST control) in the assay with ETV2; 1.14 fold enrichment (6-mer frequency, TF over GST control) with ELF3; 1.08 fold enrichment (6-mer frequency, TF over GST control) with CRX; 1.5 fold enrichment (6-mer frequency, TF over GST control) with ETV1.

As to GCTTTC, the binding signal was 1.25 fold enrichment (6-mer frequency, TF over GST control) with FEV; 1.24 fold enrichment (6-mer frequency, TF over GST control) in the assay with ETV5; 1.35 fold enrichment (6-mer frequency, TF over GST control) with HSF1; 1.06 fold enrichment (6-mer frequency, TF over GST control) with SPIC; 1.23 fold enrichment (6-mer frequency, TF over GST control) with ELF4; 1.26 fold enrichment (6-mer frequency, TF over GST control) in the assay with ELK4. The binding signal with ETV2 is 1.59 fold enrichment (6-mer frequency, TF over GST control); with ELF3, 1.47 fold enrichment (6-mer frequency, TF over GST control); with CRX, 1.33 fold enrichment (6-mer frequency, TF over GST control); with ETV1, 1.35 fold enrichment (6-mer frequency, TF over GST control).

For TCGCTA, the binding signal with FEV is 1.08 fold enrichment (6-mer frequency, TF over GST control); with ETV5, 1.07 fold enrichment (6-mer frequency, TF over GST control); in the assay with HSF1 it was 1.15 fold enrichment (6-mer frequency, TF over GST control); with SPIC, 1.06 fold enrichment (6-mer frequency, TF over GST control); with ELF4 it was 1.11 fold enrichment (6-mer frequency, TF over GST control); in the assay with ELK4, 1.16 fold enrichment (6-mer frequency, TF over GST control). For the same sequence, the binding signal with ETV2 is 1.24 fold enrichment (6-mer frequency, TF over GST control); in the assay with ELF3 it was 1.03 fold enrichment (6-mer frequency, TF over GST control); in the assay with CRX it was 1.12 fold enrichment (6-mer frequency, TF over GST control); in the assay with ETV1, 1.08 fold enrichment (6-mer frequency, TF over GST control).

These data come from publication PMC7862700, “An all-to-all approach to the identification of sequence-specific readers for epigenetic DNA modifications on cytosine”.
